PMC5540273 (PLoS ONE, 2017)

Key:
Conditions in all cases: concentration: 1 μM, replicates: in singlicate; n = 1
CSF1R = test system: CSF1R
CSK = test system: CSK
CSNK1A1L = test system: CSNK1A1L
CSNK1A1 = test system: CSNK1A1
CSNK1D = test system: CSNK1D
CSNK1E = test system: CSNK1E
CSNK1G1 = test system: CSNK1G1
CSNK1G2 = test system: CSNK1G2
CSNK1G3 = test system: CSNK1G3
CSNK2A1 = test system: CSNK2A1
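Note: KINOMEscan kinase panel screen.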

SMILES	%Inh (CSF1R) [%]	%Inh (CSK) [%]	%Inh (CSNK1A1L) [%]	%Inh (CSNK1A1) [%]	%Inh (CSNK1D) [%]	%Inh (CSNK1E) [%]	%Inh (CSNK1G1) [%]	%Inh (CSNK1G2) [%]	%Inh (CSNK1G3) [%]	%Inh (CSNK2A1) [%]
Nc1nc(N)c2nc(-c3ccccc3)[nH]c2n1 [SKF-12778]	2	0	0	52	26	25	18	32	30	14
Fc1cccc(CSc2nnc(-c3ccc4c(c3)CCO4)o2)c1	0	0	11	8	0	0	15	10	0	16
O=C(NCCNc1ccnc(Nc2ccc(F)cc2)n1)Nc1ccc2c(c1)OCO2 [GSK1379882]	18	2	0	0	2	42	3	0	22	3
COc1cccc(-n2cnc3c(N)ncnc32)c1 [SKF-97416]	7	8	0	31	12	0	0	0	3	0
CN1C(=O)C(Nc2cc(Cl)c(O)c(Cl)c2)=C(c2ccc(Cl)cc2)C1=O [SB-404321]	0	0	0	0	0	0	0	0	6	0
Cl.NS(=O)(=O)c1cccc(Nc2cc(-c3ccc(F)cc3)n[nH]2)c1 [GW824645]	9	0	0	3	0	19	3	0	0	0
COc1cc(Nc2nccc(N3CCC(NC(=O)C(C)c4ccc(Cl)cc4)C3)n2)cc(OC)c1OC (centres unmarked) [GSK1379757]	4	0	0	0	0	18	0	0	25	1
COc1ccc(-c2coc3ccc(-c4nnc(SCc5cccc(C#N)c5)o4)cc23)cc1	2	20	7	10	0	5	11	0	8	3
COc1cc2nccc(Nc3cccc(Oc4ccccc4)c3)c2cc1OC.Cl [GW284543]	0	11	12	0	0	5	0	0	26	0
Cc1nnc(-c2ccc(C)c(-c3ccc(C(=O)O)cc3)c2)o1 [GW608005]	0	0	0	0	0	8	7	0	9	21
COc1cc(Nc2ccnc3ccc(C(F)(F)F)cc23)cc(OC)c1OC [GW577382]	8	3	19	36	21	9	3	0	27	10
CN(C)c1cc(-c2ccc3c(N)n[nH]c3c2)nc(N)n1 [GSK2219329]	2	0	0	0	25	27	0	2	16	0
COc1cccc(C2=C(N(C)c3ccccc3)C(=O)NC2=O)c1 [SB-334865]	4	0	1	0	15	2	1	0	2	0
O=C(Nc1n[nH]c2nc(-c3ccccc3)c(Br)cc12)C1CC1 [SB-708998]	0	0	0	6	0	0	10	2	15	6
Nc1ncnc2c1ncn2-c1cccc(F)c1 [SKF-97560]	20	0	0	16	26	0	0	13	0	28
COc1cc(OC)cc(-c2cc3cnc(N)nc3nc2NC(=O)NC(C)(C)C)c1	73	0	0	36	0	0	0	0	32	0

SMILES	%Inh (CSF1R) [%]	%Inh (CSK) [%]	%Inh (CSNK1A1L) [%]	%Inh (CSNK1A1) [%]	%Inh (CSNK1D) [%]	%Inh (CSNK1E) [%]	%Inh (CSNK1G1) [%]	%Inh (CSNK1G2) [%]	%Inh (CSNK1G3) [%]	%Inh (CSNK2A1) [%]
COc1cccc(C2=C(Nc3cccc(C(=O)O)c3)C(=O)NC2=O)c1 [SB-390770]	0	0	12	0	0	2	2	0	7	7
O=C(Nc1n[nH]c2cc(-c3ccccc3F)ccc12)C1CC1 [SB-733371]	0	0	15	0	0	14	0	0	10	3
CCS(=O)(=O)c1ccc(OC)c(Nc2ncc(-c3ccc(F)cc3)o2)c1.Cl [GW591947]	0	0	0	0	18	40	13	0	8	0
COc1cc2ncn(-c3cc(OCc4ccncc4Br)c(C(N)=O)s3)c2cc1OC [GW854278]	0	6	10	0	8	0	18	0	0	0
Cc1ccc(Oc2ccc(Nc3ncnc4cc[nH]c34)cc2C)cn1	5	20	11	8	0	0	12	13	0	32
COC(=O)c1c(-c2ccccc2)c2cc(Br)ccc2c(=O)n1Cc1ccc(NC(=O)CCC(=O)O)cc1	9	0	18	16	0	0	0	11	0	11
Nc1nc(-c2ccccc2F)c(-c2ccnc3ccccc23)s1 [GW560459]	0	0	7	72	66	51	13	1	25	0
COC(=O)c1c(-c2ccccc2)c2cc(C)ccc2c(=O)n1Cc1ccccc1	17	0	0	0	0	0	0	5	0	0
COc1ccc(CNC(=O)NC2CCN(c3ccnc(Nc4ccc(F)cc4)n3)C2)cc1 (centres unmarked) [GSK1379706]	16	5	12	25	29	15	21	0	23	4
CCC(=O)c1c(-c2ccccc2)c2cc(Cl)ccc2c(=O)n1Cc1cc(S(C)(=O)=O)n(CCC(C)(C)O)n1	16	0	0	31	8	0	21	15	0	17
O=C(Nc1ccc2c(c1)OCO2)NC1CCN(c2ccnc(NCc3ccc(F)cc3)n2)CC1 [GSK1379859]	0	0	15	0	0	36	0	0	20	0
COc1ccc(-c2cc3c(C)nc(N)nc3n([C@H]3CC[C@H](O)CC3)c2=O)cn1	0	0	0	13	0	0	0	0	0	0
Nc1ncnc2c1ncn2-c1ccc(Cl)cc1 [AH2635]	11	0	12	0	9	46	0	0	17	0
O=C(Nc1n[nH]c2nc(-c3ccccc3)c(Cl)cc12)C1CC1 [SB-734909]	28	0	0	0	0	11	0	0	0	31
Cc1ccccc1COc1cc(-n2cnc3cc(Cl)ccc32)sc1C(N)=O [GW813349]	0	0	0	24	1	2	0	7	8	5
Cc1nn2c(=O)cc(N3CCOCC3)nc2n1Cc1cccc(Cl)c1Cl [GSK2342769]	13	0	22	0	4	22	0	0	9	16
